Data taken from PubChem BioAssay AID1026 (Columbia University Molecular Screening Center, 2008).
Active and inactive are the calls of the source. No rule for the calls is given here.

The molecules below were run against Bifunctional epoxide hydrolase 2 (Homo sapiens) (UniProt P34913) (assay: sEH inhibitor concentration-response potency, dose response, biochemical, human sEH, fluorescence, Infinite200 (AID 1026)). Conditions: recombinant human sEH, fluorogenic substrate, at 0.2 µM, hits give high values.
Sequence of Bifunctional epoxide hydrolase 2 (Homo sapiens) (P34913 whole entry, looked up): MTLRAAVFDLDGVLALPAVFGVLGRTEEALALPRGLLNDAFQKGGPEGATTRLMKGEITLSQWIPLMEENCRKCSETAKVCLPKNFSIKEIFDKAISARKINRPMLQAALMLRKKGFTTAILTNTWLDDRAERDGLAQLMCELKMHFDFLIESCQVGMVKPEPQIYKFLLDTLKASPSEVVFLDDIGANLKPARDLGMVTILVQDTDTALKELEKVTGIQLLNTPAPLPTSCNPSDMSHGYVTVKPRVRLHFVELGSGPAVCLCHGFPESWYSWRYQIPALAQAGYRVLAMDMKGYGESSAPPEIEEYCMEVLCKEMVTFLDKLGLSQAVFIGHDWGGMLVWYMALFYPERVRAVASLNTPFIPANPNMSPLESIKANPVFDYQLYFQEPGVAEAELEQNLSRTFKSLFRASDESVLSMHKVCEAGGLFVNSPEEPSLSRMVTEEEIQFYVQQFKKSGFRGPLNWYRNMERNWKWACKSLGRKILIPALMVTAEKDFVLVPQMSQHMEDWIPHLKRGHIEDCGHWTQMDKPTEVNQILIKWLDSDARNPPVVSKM

inhibition, inactive:
CS(=O)(=O)N(Cc1ccc(C(=O)NCCSCc2ccco2)cc1)c1ccccc1 53.6%
O=C(Nc1cccc(F)c1)NC1CC2CCCC(C1)N2C1CC1 (stereo not given) 58.4%
Cc1ccccc1C(=O)N1CCC(C(=O)Nc2ccc(S(=O)(=O)N(C)C(C)C)cc2)CC1 50.3%
O=C(N/N=C/c1ccc(O)cc1)c1csc2ccccc12 54.5%
O=C(NCc1ccc2c(c1)OCO2)C1CCN(Cc2cnn(-c3ccccc3)c2-n2cccc2)CC1 57.2%
CCN(CCNC(=O)C1CCN(Cc2nc(-c3ccc(Cl)cc3)oc2C)CC1)c1ccccc1 36.3%
COc1ccc(N2CCC(CNC(=O)Nc3cccc(OC)c3)C2)cc1 (stereo not given) 44.5%
CC(=O)NC1CC2CCCC(C1)N2C(=O)Nc1ccc(Cl)c(C(F)(F)F)c1 (stereo not given) 41.4%
O=C1CSc2ccc(C(=O)NCCC3=CCCCC3)cc2N1 51.9%
CCOc1ccc(NC(=O)N2CCC(c3ccc(C)cc3)C2)cc1 (stereo not given) 50.5%
CC1CCCC(NC(=O)Nc2cccs2)C1C (stereo not given) 49.2%
COc1ccc(CCNC(=O)c2ccc3c(c2)NC(=O)C(N2CCOCC2)S3)cc1OC (stereo not given) 49.2%
Cc1oc(-c2ccccc2F)nc1CN1CCC(C(=O)NCCC2=CCCCC2)CC1 56.5%
CCN(CCCNC(=O)CCCCn1c(=O)[nH]c2ccccc2c1=O)c1ccccc1 38.1%
O=C(Nc1ccc2c(c1)OCCO2)NC12CC3CC(CC(C3)C1)C2 72.8%
CCCC(=O)Nn1cnc2c(c1=O)C1(CCCCC1)Cc1ccccc1-2 71.2%
O=C(Nc1cccc(C(F)(F)F)c1)N1CCC(c2nc(-c3ccc(F)cc3)no2)CC1 68.4%
CCn1c(C(=O)N2CCCC(C(=O)NCCCc3ccccc3)C2)cc2sccc21 (stereo not given) 65.6%
CCc1c(C)nc2ncnn2c1N1CCC(C(=O)NCc2ccc3c(c2)OCO3)CC1 41%
CSc1cccc(NC(=O)Nc2ccc(Cl)cc2)c1 59.3%
CCOc1ccc(NC(=O)Nc2ccc(N(C)C(C)=O)cc2)cc1 54.1%
O=C(CCC1CCCCC1)NNC(=O)NC12CC3CC(CC(C3)C1)C2 59.2%
O=C(NCC1CCCC(CNC(=O)N2CCc3ccccc32)C1)N1CCc2ccccc21 (stereo not given) 60.4%
Cc1ccc(CCNC(=O)C2CCCN(S(=O)(=O)c3cccc4nsnc34)C2)cc1 (stereo not given) -5.2%
CCC(CC)NC(=O)COC(=O)c1ccc(OCC(=O)Nc2ccccc2OC)c(OC)c1 48.6%
CC(c1ccccc1)N1CCn2c(nc3cc(NC(=O)NC4CCCCC4)ccc32)C1 (stereo not given) 70.1%
O=C(N/N=C\c1ccc(Cl)s1)c1cccs1 74%
Cc1ccccc1CSCCNC(=O)CCSc1ccccc1 44.2%
Cc1nc2cc(NC(=O)NCCC3=CCCCC3)ccc2o1 45%
O=C(Nc1ccc(OC(F)F)cc1)Nc1cccc(C(F)(F)F)c1 63.2%
O=C(NC1CCCCCCC1)C1CCN(S(=O)(=O)N2CCC3(CC2)OCCO3)CC1 49.5%
O=C(NC12CC3CC(CC(C3)C1)C2)N1CCC(O)(c2ccc3c(c2)OCO3)CC1 46%
O=C(CCSc1ccc(Cl)cc1)NC12CC3CC(CC(C3)C1)C2 46.4%
CC(C)c1ccc(NC(=O)NC2CCN(CC(=O)Nc3cccc4ccccc34)CC2)cc1 62.2%
Cc1ccc(S(=O)(=O)N2CCCC(C(=O)NCCC3=CCCCC3)C2)cc1 (stereo not given) 35.1%
O=C(NCc1ccc2c(c1)OCO2)C1CCC(CNS(=O)(=O)c2cccc3nsnc23)CC1 (stereo not given) 59.7%
Cc1ccc(NC(=O)NCCCc2ccccc2)cc1 48.7%
O=C(Nc1ccc(Cl)c(C(F)(F)F)c1)C1CCCN(S(=O)(=O)c2cnc[nH]2)C1 (stereo not given) 72.5%
CCCCCC(=O)Nc1ccc2oc(-c3cncc(Br)c3)nc2c1 51.2%
Cc1ccc(SCCC(=O)NCCSCc2ccccc2C)cc1 52.5%
